Records with an inconclusive call do not appear. Activity calls are given as the source filed them. Calls follow the shape of the dose curve; as a rule, active = well fitted cell-killing curve with a large enough effect; inconclusive = small, poorly fitted or top-dose-only effect; inactive = flat fitted curve, though single readings scatter.
assay: qHTS of pediatric cancer cell lines to identify multiple opportunities for drug repurposing: Primary screen for TC32 cells (AID 1347089); settings: TC32 Ewing sarcoma viability, CellTiter-Glo luminescence, 48 h; series mostly up to 45.8 µM; activity change, negative = cytotoxic: at the top concentration; also: nearly all actives have a fitted effect of over 60% in size
Source text: Drug repurposing or repositioning has been offered as a strategy for drug development in oncology programs. This approach has special potential for childhood cancers and other rare or orphan diseases, where the expected return on new drug development has been a disincentive to pharmaceuticals.
In this project we exploit the poly-pharmacology of drugs to discover new indications via phenotypic screening of a panel of 19 well-characterized cell lines derived from solid tumors seen in children and adolescents. The goal is to identify approved drugs with previously unrecognized anticancer properties that has the potential to reveal new mechanisms and biological processes involved in carcinogenesis or drug resistance. We employed a titration-based paradigm (quantitative high-throughput screening or qHTS), where all compounds were tested at multiple concentrations for their effect on cell viability. Concentration-response curves (CRCs) were derived directly from the primary screen, and both potency and efficacy values were used to identify compounds with robust bioactivity profiles. We screened the NIH Chemical Genomics Center (NCGC) Pharmaceutical Collection (NPC) and Mechanism Interrogation Plate (MIPE) small molecule collections of approved and investigational compounds against these cell lines; and measured metabolically active cells after 48 hours of compound treatment as a proxy for cell viability.
Assay Submitter: Nathalia J. Martinez, National Center for Advancing Translational Sciences, National Institutes of Health, Rockville, MD, USA; email: natalia.martinez@nih.gov
[1] Shen, M et al. Quantitative high-throughput phenotypic screening of pediatric cancer cell lines identifies multiple opportunities for drug repurposing. Oncotarget 2017 Dec 19;9(4):4758-4772. PMID 29435139.
The cells were obtained from University of North Carolina (UNC), Pediatric Preclinical Testing Program (PPT), and Coriell Institute (CI).
qHTS cell viability assay:
Cells were assayed in growth media at a density of 500-1,000 cells/well. Five microliters of cells were dispensed into 1,536-well, white, solid-bottom, TC-treated plates (Greiner Bio One) using a multidrop dispenser and incubated at 37 degrees C, 5% CO2, under a humidified atmosphere for 5 hours. Twenty-three nanoliters of compounds and controls (neutral control DMSO or positive control bortezomib at final concentration of 2.3 uM) were subsequently transferred by Kalypsys pintool. For primary screens, the MIPE collection was tested at 11-point dilutions (final concentrations range from 0.78 nM to 46 µM) and the NPC collection at 8-point dilutions (final concentrations range from 0.59 nM to 46 µM). Compounds tested in follow-up screens were assayed at 11-point dilutions. Cells were incubated for 48 hours, followed by addition of 3 uL of CellTiter-Glo (Promega). After a 15min incubation at room temperature, samples were analyzed for luminescence intensity using a ViewLux High-throughput CCD imager equipped with clear filters.
% is scaled to controls: 0 for no effect and ±100 for the full control effect; potency is read from the fitted curve at half-maximal effect.

Structure (SMILES)	activity change, negative = cytotoxic	Potency
CCc1cncnc1N1CCN(Cc2nc3ccc(C(F)(F)F)cc3[nH]2)CC1	-14.8% (inactive)	
O=c1ncn2nc(Sc3ccc(F)cc3F)ccc2c1-c1c(Cl)cccc1Cl	-4.92% (inactive)	
CCc1ccc(CCOc2ccc(CC3SC(=O)NC3=O)cc2)nc1 (stereo not given)		inactive
CCOC(=O)N1CCC(=C2c3ccc(Cl)cc3CCc3cccnc32)CC1		inactive
Cc1ccccc1C(C(=O)NC1CCCC1)N(C(=O)Cn1cnc2ccccc21)c1cccc(F)c1 (stereo not given)	4.89% (inactive)	
O=C(c1cc(Cc2n[nH]c(=O)c3ccccc23)ccc1F)N1CCN(C(=O)C2CC2)CC1		16.5 µM (active)
Cc1cccc(-c2nn(C(=S)Nc3ccccc3)cc2-c2ccnc3ccccc23)n1	2.93% (inactive)	
C[C@H](NC(=O)Cc1cc(F)cc(F)c1)C(=O)N[C@@H]1C(=O)N(C)c2ccccc2-c2ccccc21	4.98% (inactive)	
Fc1ccc(Cl)cc1-c1nc(Nc2ccncc2)c2nccnc2n1	-1.79% (inactive)	
CCc1cc(Nc2nccc(-c3c(-c4ccc(OC)c(C(=O)Nc5c(F)cccc5F)c4)nc4ccccn34)n2)c(OC)cc1N1CCC(N2CCN(S(C)(=O)=O)CC2)CC1	-20.1% (inactive)	
Cc1cn[nH]c1		inactive
C[C@]1(c2nc3c(C(N)=O)cccc3[nH]2)CCCN1	-3.98% (inactive)	
C1COC(NC(C2CC2)C2CC2)=N1		inactive
NCCc1ccc(O)c(O)c1	11.2% (inactive)	
Cc1ccnc(NS(=O)(=O)c2ccc(NC(=O)Nc3ccc(S(=O)(=O)Nc4nccc(C)n4)cc3)cc2)n1	12.8% (inactive)	
N=c1nc(N2CCCCC2)cc(N)n1O		inactive
CCCCCCCc1ccc(CCc2cccc(O)c2C(=O)O)cc1	-1.13% (inactive)	
CCOc1ccc(Cc2cc([C@@H]3O[C@H](CO)[C@@H](O)[C@H](O)[C@@H]3O)ccc2Cl)cc1	8.77% (inactive)	
c1ccc([C@H]2CN3CCSC3=N2)cc1		inactive
Cn1c(=O)c(F)c(Nc2ccc(I)cc2F)c2c(=O)n(C[C@@H](O)CO)cnc21	4.66% (inactive)	

Structure (SMILES)	activity change, negative = cytotoxic	Potency
S=C(NCc1ccc2c(c1)OCO2)N1CCN(c2ncnc3c2oc2ccccc23)CC1	10.3% [at 92.2 µM] (inactive)	
O=C(Nc1cccnc1)N1CCC(Cc2cccc(Oc3ccc(C(F)(F)F)cn3)c2)CC1	-15.4% (inactive)	
COc1cc(Oc2ccnc3cc(OC)c(OC)cc23)ccc1NC(=O)NC(C)c1nccs1 (stereo not given)	-2.49% (inactive)	
NCCCC(N)(C(=O)O)C(F)F (stereo not given)		inactive
Nc1cccc(S(=O)(=O)N2CCCN(S(=O)(=O)c3ccc4c(c3)OCCO4)CC2)c1	1.67% (inactive)	
CN(C)C(=O)c1ccc(S(=O)(=O)c2ccc(NC(=O)[C@@](C)(O)C(F)(F)F)c(Cl)c2)cc1	-5.87% (inactive)	
NC(=O)c1ccc(-c2nc(-c3ccc4c(c3)OCCO4)c(-c3ccccn3)[nH]2)cc1	11.6% (inactive)	
CCCn1c(=O)c2[nH]c(C34CC5CC3C[C@@H](C5)C4)nc2n(CCC)c1=O	11.1% (inactive)	
CCOc1cc(N2CCC(O)CC2)ccc1Nc1ncc2c(n1)N(C)c1ccccc1C(=O)N2C		23.4 µM (active)
CC(C)(C)NCC(O)c1ccc(O)c(CO)c1 (stereo not given)		inactive
Cc1[nH]c(=O)c(C#N)cc1-c1ccc2nccn2c1		inactive
c1ccc(-c2nn3c(c2-c2ccnc4cc(OCCN5CCOCC5)ccc24)CCC3)nc1	-5.42% (inactive)	
O=NN(CCCl)C(=O)NCCCl		inactive
CCn1cc(C(=O)O)c(=O)c2cc(F)c(N3CCNC(C)C3)c(F)c21 (stereo not given)		inactive
NC(=O)C1CCCc2c1[nH]c1ccc(Cl)cc21 (stereo not given)	2.8% (inactive)	
CCCc1nn(C)c2c(=O)[nH]c(-c3cc(S(=O)(=O)N4CCN(C)CC4)ccc3OCC)nc12	-7.5% (inactive)	
O=C(Nc1nc2ccccc2n1CCN1CCOCC1)c1cccc([N+](=O)[O-])c1	-3.16% (inactive)	
CC(C[N+](C)(C)C)OC(N)=O (stereo not given)		inactive
CCCc1nc2c(C)cc(-c3nc4ccccc4n3C)cc2n1Cc1ccc(-c2ccccc2C(=O)O)cc1		inactive
CC(c1cc2ccccc2s1)N(O)C(N)=O (stereo not given)		inactive

Source: PubChem BioAssay (NCATS)
